From PubChem BioAssay (EPA / NIEHS)
Inconclusive results are not listed. Activity calls are given as the source filed them. The calls were made as follows, unless noted: active = hit-call score of the fitted dose curve at least 0.9, where 1 is the maximum; inactive = score below 0.9.

Tests used:
[1] = ATG_TAL_CIS: Attagene CIS-FACTORIAL HepG2 Assay for human TAL Basal Promoter (AID 2282966); settings: HepG2 Attagene cis-factorial TAL promoter reporter; actives raise or lower the signal;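 also: background control endpoint measuring basal TAL promoter reporter mRNA not a specific factor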
Procedure, shortened: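 Fluorescence of labelled reporter cDNA fragments, resolved by capillary electrophoresis, gave the readout. Human HepG2 liver cells carried transiently transfected cis-element reporter units and were treated for 24 hours; activity was fitted bidirectionally against DMSO.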

[2] = ATG_TGFb_CIS: Attagene CIS-FACTORIAL HepG2 Assay for human Transforming Growth Factor (TGF) (AID 2282967); settings: HepG2 Attagene CIS TGFb reporter, mRNA transcription; actives raise or lower the signal
Procedure, shortened: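 After a 24-hour incubation with compound, transfected HepG2 cells were lysed for RNA; reporter cDNA was amplified, fluorescently end-labeled and separated by CE. DMSO served as baseline for bidirectional fits.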

[3] = ATG_VDRE_CIS: Attagene CIS-FACTORIAL HepG2 Assay for human Vitamin D Receptor Element (VDRE) (AID 2282968); settings: HepG2 VDRE cis-reporter transcription, actives raise or lower the signal
Procedure, shortened: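 HepG2 cells transiently transfected with cis-element reporter units, dosed 24 h; reporter mRNA measured by RT-PCR, 6-FAM labeling, HpaI digestion and capillary electrophoresis. Activity fitted bidirectionally against DMSO baseline.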

[4] = molecular target: X-box-binding protein 1 (Homo sapiens) (UniProt P17861); experiment: ATG_Xbp1_CIS: Attagene CIS-FACTORIAL HepG2 Assay for human X-box Binding Protein 1 (XBP1) (AID 2282972); settings: HepG2 XBP1 cis-element reporter, Attagene multiplex; actives raise or lower the signal
Procedure, shortened: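 HepG2, transient MRTU transfection (cis-promoter driven), 24 h compound exposure. Total RNA → oligo(dT) RT → PCR → 6-FAM labeling → HpaI cut → CE. Bidirectional fit vs DMSO.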

[5] = ATG_M_19_TRANS: Attagene TRANS-FACTORIAL HepG2 Assay for M19 Transcription Factor (Internal Marker) (AID 2282974; active = hit-call score of the fitted dose curve at least 0.9, where 1 is the maximum); settings: HepG2 Attagene TRANS-FACTORIAL M19 internal marker reporter
Procedure, shortened: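 Using RT-PCR and capillary electrophoresis, reporter mRNA from transiently transfected human HepG2 cells was quantified following 24 h exposure; activity was fitted in the positive direction against DMSO.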

[6] = molecular target: Estrogen-related receptor gamma (Homo sapiens) (UniProt P62508); experiment: ATG_ERRg_TRANS: Attagene TRANS-FACTORIAL HepG2 Assay for human Estrogen-Related Receptor gamma (ERRg) (AID 2282977; active = hit-call score of the fitted dose curve at least 0.9, where 1 is the maximum;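 also: hits increase reporter signal over DMSO so potencies reflect activators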); settings: HepG2 Attagene TRANS reporter, ERRg transactivation
Procedure, shortened: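 HepG2 cells transiently transfected with multiplexed GAL4-UAS reporter units and chimeric NR-Gal4 constructs were exposed to test chemicals for 24 h. Reporter mRNA was measured by RT-PCR, 6-FAM primer extension, HpaI digestion and capillary electrophoresis; gain-of-signal versus DMSO.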

[7] = molecular target: Hepatocyte nuclear factor 4-alpha (Homo sapiens) (UniProt P41235); experiment: ATG_HNF4a_TRANS: Attagene TRANS-FACTORIAL HepG2 Assay for human Hepatocyte Nuclear Factor 4 alpha (HNF4a) (AID 2282982; active = hit-call score of the fitted dose curve at least 0.9, where 1 is the maximum); settings: HepG2 HNF4a transactivation reporter, mRNA readout
Procedure, shortened: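 HepG2 cells transiently transfected with multiplexed GAL4-UAS reporter units responsive to chimeric NR-GAL4 proteins; compound exposure 24 h. Reporter mRNA quantified by RT-PCR, 6-FAM labelling, HpaI digestion and capillary electrophoresis; gain of signal versus DMSO baseline.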

[8] = ATG_M_06_TRANS: Attagene TRANS-FACTORIAL HepG2 Assay for M06 Transcription Factor (Internal Marker) (AID 2282983; active = hit-call score of the fitted dose curve at least 0.9, where 1 is the maximum;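 also: reporter transcript level by RT-PCR then capillary electrophoresis fluorescence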); settings: HepG2 Attagene TRANS M06 internal marker reporter
Procedure, shortened: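 Transfect HepG2 with MRTUs → dose compounds 24 h → isolate RNA, oligo(dT) RT → PCR with reporter primers → 6-FAM primer extension → HpaI digest → CE fragment analysis. Positive direction vs DMSO.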

[9] = ATG_M_32_TRANS: Attagene TRANS-FACTORIAL HepG2 Assay for M32 Transcription Factor (Internal Marker) (AID 2282984; active = hit-call score of the fitted dose curve at least 0.9, where 1 is the maximum;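 also: transcript level of a background control reporter unit measured by RT-PCR and capillary electrophoresis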); settings: HepG2 Attagene TRANS M32 internal marker reporter
Procedure, shortened: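 HepG2 cells transiently transfected with multiple GAL4-UAS reporter transcription units, dosed for 24 hours; reporter mRNA quantified by RT-PCR, 6-FAM primer extension, HpaI digestion and capillary electrophoresis. Gain-of-signal fitted versus DMSO baseline; internal background-control marker.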

[10] = molecular target: Nuclear receptor subfamily 4 group A member 2 (Homo sapiens) (UniProt P43354); experiment: ATG_NURR1_TRANS: Attagene TRANS-FACTORIAL HepG2 Assay for human Nuclear Receptor Related Protein 1 (NURR1) (AID 2282985; active = hit-call score of the fitted dose curve at least 0.9, where 1 is the maximum); settings: HepG2 Attagene TRANS reporter, mRNA readout
Procedure, shortened: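 HepG2 cells transiently transfected with GAL4-UAS reporter units and chimeric NR-Gal4 constructs; chemical exposure 24 h. Reporter mRNA quantified by RT-PCR, fluorescent labelling and capillary electrophoresis; gain of signal fitted relative to DMSO baseline.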

[11] = molecular target: Transcriptional activator Myb (Homo sapiens) (UniProt P10242); experiment: ATG_Myb_CIS: Attagene CIS-FACTORIAL HepG2 Assay for human Myeloblastosis (Myb) Proto-Oncogene Transcription Factor (AID 2282986); settings: HepG2 Attagene CIS-FACTORIAL Myb reporter transcription; actives raise or lower the signal
Procedure, shortened: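 In this HepG2 transient-transfection format, cis-regulated reporter mRNA is quantified 24 h post-dosing by RT-PCR with capillary electrophoresis, fitted bidirectionally to DMSO baseline.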

[12] = molecular target: Nuclear respiratory factor 1 (Homo sapiens) (UniProt Q16656); experiment: ATG_NRF1_CIS: Attagene CIS-FACTORIAL HepG2 Assay for human Nuclear Respiratory Factor 1 (NRF1) Orphan Gene (AID 2282987); settings: HepG2 NRF1 cis-element reporter, Attagene multiplex; actives raise or lower the signal
Procedure, shortened: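 Using DMSO as baseline, gain- or loss-of-signal was fitted for reporter mRNA levels in HepG2 cells transiently transfected with cis-regulated reporter units. Samples were taken 24 h after dosing and read by RT-PCR with capillary electrophoresis.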

[13] = molecular target: Steroid hormone receptor ERR1 (Homo sapiens) (UniProt P11474); experiment: ATG_ERRa_TRANS: Attagene TRANS-FACTORIAL HepG2 Assay for human Estrogen-Related Receptor alpha (ERRa) (AID 2282971; active = hit-call score of the fitted dose curve at least 0.9, where 1 is the maximum); settings: HepG2 Attagene TRANS reporter, ERRa transactivation
Procedure, shortened: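 Reporter transcript induction was quantified by RT-PCR and capillary electrophoresis of FAM-labelled, HpaI-cut products after 24 h treatment of HepG2 cells carrying transiently transfected GAL4-UAS reporter units and an exogenous ERRa-Gal4 fusion; activity scored as increase over DMSO.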

[14] = ATG_GAL4_TRANS: Attagene TRANS-FACTORIAL HepG2 Assay for GAL4 (Internal Marker) (AID 2282976; active = hit-call score of the fitted dose curve at least 0.9, where 1 is the maximum); settings: HepG2 Attagene TRANS GAL4 internal marker reporter
Procedure, shortened: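 First, HepG2 cells were transfected with reporter units under GAL4-UAS control. Next, they were treated with chemical for 24 h. Finally, RNA was reverse-transcribed, PCR-amplified, FAM-labelled and resolved by capillary electrophoresis, with induction scored against DMSO.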

[15] = molecular target: Bile acid receptor (Homo sapiens) (UniProt Q96RI1); experiment: ATG_FXR_TRANS: Attagene TRANS-FACTORIAL HepG2 Assay for Farnesoid X Receptor (FXR) (AID 2282979; active = hit-call score of the fitted dose curve at least 0.9, where 1 is the maximum;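 also: hits raise reporter mRNA above DMSO so AC50 marks FXR activation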); settings: HepG2 Attagene TRANS FXR-GAL4 reporter transcription
Procedure, shortened: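 Transient transfection of HepG2 with multiplexed GAL4-UAS reporter units; exogenous FXR-GAL4 chimera. Dose 24 h → TriZol RNA → oligo(dT) RT → PCR, 6-FAM primer extension, HpaI cut → CE. Gain vs DMSO.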

[16] = molecular target: Estrogen receptor (Homo sapiens) (UniProt P03372); experiment: ATG_ERa_TRANS: Attagene TRANS-FACTORIAL HepG2 Assay for human Estrogen Receptor alpha (ERa) (AID 2282970; active = hit-call score of the fitted dose curve at least 0.9, where 1 is the maximum); settings: HepG2 Attagene TRANS ERa GAL4 reporter, mRNA
Procedure, shortened: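 Human liver HepG2, transient transfection of multiple GAL4-UAS reporter units; TRANS format (exogenous NR-Gal4 chimera). 24 h dosing. Readout: reporter mRNA, RT-PCR, 6-FAM primer extension, HpaI digest, capillary electrophoresis. Positive direction vs DMSO.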

[17] = molecular target: Oxysterols receptor LXR-beta (Homo sapiens) (UniProt P55055); experiment: ATG_LXRb_TRANS: Attagene TRANS-FACTORIAL HepG2 Assay for human Liver X Receptor beta (LXRb) (AID 2282981; active = hit-call score of the fitted dose curve at least 0.9, where 1 is the maximum); settings: HepG2 Attagene TRANS GAL4-LXRb reporter, mRNA
Procedure, shortened: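 HepG2 cells transiently transfected with multiple reporter transcription units carrying chimeric NR-Gal4 proteins acting on GAL4-UAS reporters; compound exposure 24 h. Reporter mRNA quantified by RT-PCR, 6-FAM labelling, HpaI digestion and capillary electrophoresis; gain of signal versus DMSO.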

[18] = molecular target: Oxysterols receptor LXR-alpha (Homo sapiens) (UniProt Q13133); experiment: ATG_LXRa_TRANS: Attagene TRANS-FACTORIAL HepG2 Assay for human Liver X Receptor alpha (LXRa) (AID 2282980; active = hit-call score of the fitted dose curve at least 0.9, where 1 is the maximum); settings: HepG2 Attagene TRANS reporter, LXRa transactivation
Procedure, shortened: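 Transfect HepG2 with GAL4-UAS multiplex reporter constructs (TRANS format, chimeric receptor-GAL4); treat 24 h; extract RNA, reverse-transcribe, PCR-amplify, FAM-label, HpaI-digest; resolve fragments by capillary electrophoresis. Upward response vs DMSO.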

Measured: AC50

Transcriptional activator Myb (Homo sapiens), sequence (P10242 whole entry, looked up): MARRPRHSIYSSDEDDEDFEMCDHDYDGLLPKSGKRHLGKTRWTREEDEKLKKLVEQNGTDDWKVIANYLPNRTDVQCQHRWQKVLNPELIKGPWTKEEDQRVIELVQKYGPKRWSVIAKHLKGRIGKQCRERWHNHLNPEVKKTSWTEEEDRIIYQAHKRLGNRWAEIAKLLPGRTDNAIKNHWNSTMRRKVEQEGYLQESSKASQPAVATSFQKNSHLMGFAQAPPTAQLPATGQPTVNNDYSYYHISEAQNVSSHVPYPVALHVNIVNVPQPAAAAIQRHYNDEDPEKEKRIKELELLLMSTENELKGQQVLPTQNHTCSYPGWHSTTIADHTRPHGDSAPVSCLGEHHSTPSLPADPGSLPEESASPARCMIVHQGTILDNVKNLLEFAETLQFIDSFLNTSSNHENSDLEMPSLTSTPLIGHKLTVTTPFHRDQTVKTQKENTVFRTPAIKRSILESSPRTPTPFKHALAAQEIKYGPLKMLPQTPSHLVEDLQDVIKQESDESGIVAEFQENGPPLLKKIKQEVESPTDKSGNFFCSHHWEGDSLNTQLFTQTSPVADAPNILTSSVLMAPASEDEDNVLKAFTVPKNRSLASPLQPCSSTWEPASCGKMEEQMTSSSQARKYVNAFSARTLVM
Oxysterols receptor LXR-alpha (Homo sapiens), sequence (Q13133 whole entry, looked up, the tested form may be a part): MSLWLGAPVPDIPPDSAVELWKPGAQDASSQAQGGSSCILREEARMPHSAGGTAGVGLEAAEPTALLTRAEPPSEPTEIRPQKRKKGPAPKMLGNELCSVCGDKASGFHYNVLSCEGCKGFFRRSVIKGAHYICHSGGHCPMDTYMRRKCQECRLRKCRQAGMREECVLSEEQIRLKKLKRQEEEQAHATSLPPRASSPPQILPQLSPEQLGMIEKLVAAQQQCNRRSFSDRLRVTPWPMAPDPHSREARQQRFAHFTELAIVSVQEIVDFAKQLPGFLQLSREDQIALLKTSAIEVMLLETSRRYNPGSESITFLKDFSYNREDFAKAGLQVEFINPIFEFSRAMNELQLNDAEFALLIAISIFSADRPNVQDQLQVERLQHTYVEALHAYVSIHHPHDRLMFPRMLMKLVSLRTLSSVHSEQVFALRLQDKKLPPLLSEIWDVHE
Hepatocyte nuclear factor 4-alpha (Homo sapiens), sequence (P41235 whole entry, looked up, the tested form may be a part): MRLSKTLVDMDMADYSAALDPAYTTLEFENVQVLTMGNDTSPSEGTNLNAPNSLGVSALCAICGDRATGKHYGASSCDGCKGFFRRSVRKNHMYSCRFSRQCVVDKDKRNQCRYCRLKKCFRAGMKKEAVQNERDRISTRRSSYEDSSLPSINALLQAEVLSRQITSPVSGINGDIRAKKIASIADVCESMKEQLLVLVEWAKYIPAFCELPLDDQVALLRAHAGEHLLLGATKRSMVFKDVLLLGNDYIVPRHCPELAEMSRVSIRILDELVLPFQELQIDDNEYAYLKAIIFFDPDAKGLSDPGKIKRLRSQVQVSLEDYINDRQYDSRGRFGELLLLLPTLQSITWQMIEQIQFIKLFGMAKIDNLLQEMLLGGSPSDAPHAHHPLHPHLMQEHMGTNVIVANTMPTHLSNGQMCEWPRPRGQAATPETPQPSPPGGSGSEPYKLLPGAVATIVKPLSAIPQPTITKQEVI
Estrogen receptor (Homo sapiens), sequence (P03372 whole entry, looked up, the tested form may be a part): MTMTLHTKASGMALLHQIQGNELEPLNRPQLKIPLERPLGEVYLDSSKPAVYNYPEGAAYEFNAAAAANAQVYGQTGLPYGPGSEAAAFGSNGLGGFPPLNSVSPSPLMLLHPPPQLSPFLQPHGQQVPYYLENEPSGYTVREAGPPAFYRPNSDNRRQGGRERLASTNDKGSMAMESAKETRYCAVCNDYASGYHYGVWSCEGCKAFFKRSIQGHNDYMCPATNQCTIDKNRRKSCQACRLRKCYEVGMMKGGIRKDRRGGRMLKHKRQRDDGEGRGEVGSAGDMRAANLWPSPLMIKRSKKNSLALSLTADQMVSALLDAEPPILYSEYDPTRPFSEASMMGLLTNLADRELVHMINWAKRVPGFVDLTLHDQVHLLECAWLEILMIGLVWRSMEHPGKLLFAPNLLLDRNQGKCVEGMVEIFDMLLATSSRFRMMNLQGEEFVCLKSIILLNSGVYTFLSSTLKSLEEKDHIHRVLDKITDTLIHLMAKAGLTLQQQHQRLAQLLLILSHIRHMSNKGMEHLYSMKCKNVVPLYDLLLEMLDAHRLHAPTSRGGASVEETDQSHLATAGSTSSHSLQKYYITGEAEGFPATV
Bile acid receptor (Homo sapiens), sequence (Q96RI1 whole entry, looked up, the tested form may be a part): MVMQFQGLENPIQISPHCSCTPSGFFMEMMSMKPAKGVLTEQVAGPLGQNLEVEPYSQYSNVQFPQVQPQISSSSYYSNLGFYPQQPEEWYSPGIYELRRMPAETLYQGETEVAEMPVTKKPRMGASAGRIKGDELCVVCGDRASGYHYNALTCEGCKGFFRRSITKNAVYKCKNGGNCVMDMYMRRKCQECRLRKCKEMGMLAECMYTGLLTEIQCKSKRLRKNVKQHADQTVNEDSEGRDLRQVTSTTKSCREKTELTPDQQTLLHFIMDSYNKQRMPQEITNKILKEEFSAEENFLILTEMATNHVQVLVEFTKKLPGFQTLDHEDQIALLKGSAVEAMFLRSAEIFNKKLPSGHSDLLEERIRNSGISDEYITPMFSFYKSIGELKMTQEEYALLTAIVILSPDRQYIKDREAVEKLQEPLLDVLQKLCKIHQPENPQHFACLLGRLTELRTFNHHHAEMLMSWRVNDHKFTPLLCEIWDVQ
Nuclear respiratory factor 1 (Homo sapiens), sequence (Q16656 whole entry, looked up): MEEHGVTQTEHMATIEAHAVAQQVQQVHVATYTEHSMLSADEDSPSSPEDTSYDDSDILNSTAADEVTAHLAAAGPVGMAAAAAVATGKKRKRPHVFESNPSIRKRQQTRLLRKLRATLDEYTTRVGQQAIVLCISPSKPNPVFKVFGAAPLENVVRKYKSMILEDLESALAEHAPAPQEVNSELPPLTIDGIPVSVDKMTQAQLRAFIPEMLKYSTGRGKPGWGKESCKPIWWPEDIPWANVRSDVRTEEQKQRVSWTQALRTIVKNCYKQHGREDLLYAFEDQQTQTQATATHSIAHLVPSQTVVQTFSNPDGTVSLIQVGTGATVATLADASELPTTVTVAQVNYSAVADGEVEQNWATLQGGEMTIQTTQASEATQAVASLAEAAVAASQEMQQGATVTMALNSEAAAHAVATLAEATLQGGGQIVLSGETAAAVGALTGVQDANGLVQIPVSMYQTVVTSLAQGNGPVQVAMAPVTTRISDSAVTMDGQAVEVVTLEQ
X-box-binding protein 1 (Homo sapiens), sequence (P17861 whole entry, looked up): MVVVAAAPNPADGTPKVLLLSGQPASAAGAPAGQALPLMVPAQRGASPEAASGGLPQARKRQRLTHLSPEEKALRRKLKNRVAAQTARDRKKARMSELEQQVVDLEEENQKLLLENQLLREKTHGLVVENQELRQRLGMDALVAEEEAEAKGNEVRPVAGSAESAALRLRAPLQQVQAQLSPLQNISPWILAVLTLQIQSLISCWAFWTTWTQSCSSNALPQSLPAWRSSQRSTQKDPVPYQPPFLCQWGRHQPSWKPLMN
Oxysterols receptor LXR-beta (Homo sapiens), sequence (P55055 whole entry, looked up, the tested form may be a part): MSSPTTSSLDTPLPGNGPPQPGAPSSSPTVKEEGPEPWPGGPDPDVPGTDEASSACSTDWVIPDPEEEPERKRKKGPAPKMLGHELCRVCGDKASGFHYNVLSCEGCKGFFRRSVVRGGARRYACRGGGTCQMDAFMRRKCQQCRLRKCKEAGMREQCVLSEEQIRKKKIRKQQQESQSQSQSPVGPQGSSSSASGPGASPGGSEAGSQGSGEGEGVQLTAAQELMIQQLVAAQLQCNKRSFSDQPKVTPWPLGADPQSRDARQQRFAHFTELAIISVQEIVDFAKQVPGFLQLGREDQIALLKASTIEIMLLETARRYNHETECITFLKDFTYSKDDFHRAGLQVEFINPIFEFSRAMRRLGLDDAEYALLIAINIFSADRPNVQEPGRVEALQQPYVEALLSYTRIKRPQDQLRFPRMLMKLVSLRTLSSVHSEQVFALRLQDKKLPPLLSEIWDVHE
Estrogen-related receptor gamma (Homo sapiens), sequence (P62508 whole entry, looked up, the tested form may be a part): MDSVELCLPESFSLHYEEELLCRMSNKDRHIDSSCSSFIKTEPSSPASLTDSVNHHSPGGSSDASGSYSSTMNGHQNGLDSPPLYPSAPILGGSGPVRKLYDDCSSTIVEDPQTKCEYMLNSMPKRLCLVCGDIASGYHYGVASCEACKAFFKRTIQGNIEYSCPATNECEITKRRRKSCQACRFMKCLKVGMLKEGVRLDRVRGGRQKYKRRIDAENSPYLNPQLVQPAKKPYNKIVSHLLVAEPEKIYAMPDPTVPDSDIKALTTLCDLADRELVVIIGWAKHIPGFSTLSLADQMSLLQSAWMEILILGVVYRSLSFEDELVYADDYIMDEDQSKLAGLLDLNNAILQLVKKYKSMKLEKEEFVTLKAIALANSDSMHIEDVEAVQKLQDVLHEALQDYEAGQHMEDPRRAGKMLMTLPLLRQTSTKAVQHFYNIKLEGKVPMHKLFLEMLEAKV
Steroid hormone receptor ERR1 (Homo sapiens), sequence (P11474 whole entry, looked up, the tested form may be a part): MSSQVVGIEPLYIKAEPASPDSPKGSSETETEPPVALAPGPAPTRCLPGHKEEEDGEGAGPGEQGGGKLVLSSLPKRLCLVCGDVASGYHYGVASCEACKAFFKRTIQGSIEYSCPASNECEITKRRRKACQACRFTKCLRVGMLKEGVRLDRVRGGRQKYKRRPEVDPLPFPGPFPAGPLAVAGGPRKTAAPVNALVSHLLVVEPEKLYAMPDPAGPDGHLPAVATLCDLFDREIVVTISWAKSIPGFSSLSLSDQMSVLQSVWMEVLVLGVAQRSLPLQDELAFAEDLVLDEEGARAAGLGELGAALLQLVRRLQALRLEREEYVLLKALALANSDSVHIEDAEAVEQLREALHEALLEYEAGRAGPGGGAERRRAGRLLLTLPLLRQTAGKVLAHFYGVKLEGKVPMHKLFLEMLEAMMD

CCCCOC(=O)CCCCC(=O)OCCCC
inactive: [1] | [2] | [3] | [4] | [5] | [6] | [7] | [8] | [9] | [10] | [11] | [12]

CC(C)c1cccc(C(C)C)c1
inactive: [1] | [2] | [3] | [13] | [4] | [5] | [7] | [11] | [12]

CCCCC(CC)COP(=O)(OCC(CC)CCCC)OCC(CC)CCCC (centres undefined)
active: [3] 0.61 µM
inactive: [1] | [2] | [4] | [14] | [15] | [8] | [11] | [12]

CC(C)OC(=O)C(C)(C)Oc1ccc(C(=O)c2ccc(Cl)cc2)cc1
active: [3] 27.6 µM | [16] 27.1 µM | [4] 54.4 µM | [15] 26.8 µM
inactive: [1] | [2] | [14] | [7] | [8] | [11] | [12]

O=C1OC(c2ccc(O)cc2)(c2ccc(O)cc2)c2ccccc21
active: [1] 46.8 µM | [3] 6.27 µM | [4] 30 µM
inactive: [2] | [5] | [11] | [12]

CCc1nc(N)nc(N)c1-c1ccc(Cl)cc1
active: [3] 100 µM | [4] 147 µM | [12] 48.8 µM
inactive: [1] | [2] | [16] | [15] | [8] | [11]

CCC(C)N(C)C(=O)c1cc2ccccc2c(-c2ccccc2Cl)n1 (centres undefined)
active: [3] 1.54 µM | [12] 63 µM
inactive: [1] | [2] | [16] | [4] | [5] | [9] | [11]

CN(C)C(=O)NC1(c2ccccc2)CCN(CCC[C@]2(c3ccc(Cl)c(Cl)c3)CCCN(C(=O)c3ccccc3)C2)CC1
active: [3] 2.75 µM | [4] 4.69 µM | [12] 4.5 µM
inactive: [1] | [2] | [5] | [15] | [17] | [7] | [9] | [11]

Cc1ccc(C(C)(C)C)c(O)c1
inactive: [1] | [2] | [6] | [15] | [8] | [11] | [12]
active: [3] 151 µM | [16] 6.64 µM | [4] 139 µM

NC1CCCCC1
inactive: [1] | [2] | [3] | [4] | [14] | [18] | [7] | [8] | [11] | [12]

N[C@@H](Cc1c[nH]c2ccccc12)C(=O)O
inactive: [1] | [2] | [3] | [4] | [5] | [14] | [18] | [17] | [9] | [11] | [12]

C=CCc1ccc(OC)c(OC)c1
inactive: [1] | [2] | [3] | [4] | [5] | [15] | [18] | [7] | [8] | [11] | [12]
